Experimental data published in PubChem BioAssay.
Calls of active or inactive are those of the source.

What was measured:
[1] = E. coli DRC41 culture turbidity changes, primary screen, E. coli filamentation inducer project, strain DRC41, OD650, 48 h (AID 1152);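 also: E. coli MC1000 strain DRC41 lacking acrAB efflux pump and sulA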; conditions: E. coli DRC41 (acrAB sulA), higher = more signal, called active from +8 up or from −8 down
[2] = small-molecule binders of probe aLefty1, primary screen, biochemical, small-molecule microarray, 635/667 nm fluorescence (AID 1153); conditions: higher = more signal;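 also: score merges spot fluorescence with signal-to-noise ratio from the scanned slide images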
[3] = PSAC antagonists in infected red cells, primary screen, cell-based, P. falciparum Indochina, OD700, 1 h (AID 1154); conditions: P. falciparum Indochina infected RBC osmotic lysis, higher = more signal, called active from +8 up or from −8 down
[4] = PSAC antagonists in infected red cells, primary screen, cell-based, P. falciparum Indochina, OD700, 2 h (AID 1155);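 also: lysis reports solute entry through the parasite surface anion channel PSAC; channel blockers reduce lysis of infected cells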; conditions: P. falciparum Indochina infected erythrocytes, osmotic lysis OD700; higher = more signal, called active from +8 up or from −8 down
[5] = osmotic lysis modulators in infected erythrocytes, primary screen, PSAC antagonist project, cell-based, P. falciparum Indochina, OD700, 3 h (AID 1156); conditions: higher = more signal, called active from +8 up or from −8 down
[6] = PSAC antagonists in infected red cells, primary screen, cell-based, P. falciparum Indochina, OD700, 18 h (AID 1157); conditions: P. falciparum Indochina infected erythrocytes, osmotic lysis OD700, 18 h; higher = more signal, called active from +8 up or from −8 down
[7] = modulators of S6 phosphorylation in cells, primary screen, cell-based, A549, cytoblot, luminescence, serum-stimulated (AID 1158); conditions: A549 phospho-S6 cytoblot, 5 h, higher = more signal;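 also: serum-stimulated A549 lung adenocarcinoma cells; signal is phosphorylated S6 detected by cytoblot immunostaining with HRP secondary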
[8] = molecular target: NADPH oxidase 2 (Homo sapiens) (UniProt P04839); assay: NOX2-dependent H2O2 signal modulators, primary screen, NOX inhibitor project, cell-based, HEK293-NOX2, PMA-stimulated, Amplex Red fluorescence (AID 1159); conditions: 45 min, higher = more signal, called active from +8 up or from −8 down; also: test concentration not given here
[9] = molecular target: NADPH oxidase 4 (Homo sapiens) (UniProt Q9NPH5); assay: NOX4-dependent H2O2 signal modulators, primary screen, NOX inhibitor project, cell-based, HEK293-NOX4, tetracycline-induced, Amplex Red fluorescence (AID 1160); conditions: 45 min, higher = more signal, called active from +8 up or from −8 down
[10] = molecular target: NADPH oxidase 5 (Homo sapiens) (UniProt Q96PH1); assay: NOX5-dependent H2O2 signal modulators, primary screen, NOX inhibitor project, cell-based, HEK293-NOX5, Amplex Red fluorescence (AID 1161); conditions: HEK293-NOX5, ionomycin, 45 min, higher = more signal
[11] = A549 cell viability effects, profiling panel, calcein-AM fluorescence, 48 h, basal (AID 1162); conditions: higher = more signal; also: test concentration not given here
[12] = adipocyte viability effects, profiling panel, cell-based, 3T3-L1 adipocytes, calcein-AM fluorescence, 48 h, basal (AID 1163); conditions: 3T3-L1 adipocytes viability, higher = more signal; also: test concentration not given here
[13] = HepG2 cell viability effects, profiling panel, calcein-AM fluorescence, 48 h, basal (AID 1164); conditions: higher = more signal; also: test concentration not given here
[14] = MM1S cell viability effects, profiling panel, calcein-AM fluorescence, 48 h, basal (AID 1165); conditions: higher = more signal;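 also: viability of MM1S multiple myeloma cells under basal unstimulated conditions; test concentration not given here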
[15] = basal RPMI8226 viability, no added stimulus, profiling panel, cell-based, calcein-AM fluorescence, 48 h, PK04 Diversity Set (AID 1166); conditions: RPMI8226 myeloma viability, higher = more signal;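 also: cells grown under basal conditions without added stimulus; test concentration not given here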
[16] = basal HepG2 mitochondrial membrane potential changes, profiling panel, cell-based, JC-1 fluorescence, 24 h, 100 nL compound (AID 1167); conditions: higher = more signal; also: test concentration not given here
[17] = basal 3T3-L1 adipocyte mitochondrial potential changes, profiling panel, cell-based, JC-1 fluorescence, 3T3-L1 adipocytes, 24 h, 100 nL compound (AID 1168); conditions: JC-1 mitochondrial fluorescence, higher = more signal, called active from +8 up or from −8 down; also: test concentration not given here
[18] = basal RPMI8226 mitochondrial membrane potential changes, profiling panel, cell-based, JC-1 fluorescence, 24 h, 100 nL compound (AID 1169); conditions: RPMI8226 myeloma, JC-1 mitochondrial potential fluorescence, higher = more signal; also: test concentration not given here
[19] = basal MM1S mitochondrial membrane potential changes, profiling panel, cell-based, JC-1 fluorescence, 24 h, 100 nL compound (AID 1170); conditions: higher = more signal; also: test concentration not given here
[20] = A549 lung cancer cell viability effects, profiling panel, resazurin fluorescence, 24 h, PK04 Diversity Set (AID 1171); conditions: higher = more signal, called active from +8 up or from −8 down; also: test concentration not given here

NADPH oxidase 2 (Homo sapiens), sequence (P04839 whole entry, looked up): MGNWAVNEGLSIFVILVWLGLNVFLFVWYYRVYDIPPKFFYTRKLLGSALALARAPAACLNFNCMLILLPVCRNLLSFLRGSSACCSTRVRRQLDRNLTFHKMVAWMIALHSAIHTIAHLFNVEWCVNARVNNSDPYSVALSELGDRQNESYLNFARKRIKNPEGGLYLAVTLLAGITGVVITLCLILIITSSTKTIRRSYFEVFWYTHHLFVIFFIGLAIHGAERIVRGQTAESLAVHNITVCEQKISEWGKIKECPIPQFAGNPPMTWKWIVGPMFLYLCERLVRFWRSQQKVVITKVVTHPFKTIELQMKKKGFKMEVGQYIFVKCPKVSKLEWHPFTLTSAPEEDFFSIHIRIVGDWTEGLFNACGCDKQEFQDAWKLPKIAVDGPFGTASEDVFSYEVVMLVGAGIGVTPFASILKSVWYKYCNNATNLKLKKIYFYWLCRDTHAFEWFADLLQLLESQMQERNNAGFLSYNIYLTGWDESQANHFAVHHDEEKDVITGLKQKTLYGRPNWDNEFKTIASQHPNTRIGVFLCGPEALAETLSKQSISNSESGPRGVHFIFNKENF
NADPH oxidase 4 (Homo sapiens), sequence (Q9NPH5 whole entry, looked up): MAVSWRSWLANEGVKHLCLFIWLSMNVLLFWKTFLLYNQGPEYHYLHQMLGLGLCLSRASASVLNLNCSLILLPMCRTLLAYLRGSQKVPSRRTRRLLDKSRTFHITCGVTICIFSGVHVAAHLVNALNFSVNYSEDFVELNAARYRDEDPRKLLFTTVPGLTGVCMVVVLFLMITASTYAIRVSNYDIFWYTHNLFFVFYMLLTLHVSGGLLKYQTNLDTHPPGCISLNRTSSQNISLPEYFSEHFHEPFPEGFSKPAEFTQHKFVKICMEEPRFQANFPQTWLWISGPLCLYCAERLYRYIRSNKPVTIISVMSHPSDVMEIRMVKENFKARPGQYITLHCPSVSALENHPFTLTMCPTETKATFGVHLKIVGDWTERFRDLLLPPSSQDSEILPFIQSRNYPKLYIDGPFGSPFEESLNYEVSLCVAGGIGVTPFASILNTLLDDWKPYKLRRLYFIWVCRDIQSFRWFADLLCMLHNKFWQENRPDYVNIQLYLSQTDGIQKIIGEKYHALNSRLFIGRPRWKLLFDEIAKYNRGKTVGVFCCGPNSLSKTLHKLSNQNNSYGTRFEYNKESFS
NADPH oxidase 5 (Homo sapiens), sequence (Q96PH1 whole entry, looked up): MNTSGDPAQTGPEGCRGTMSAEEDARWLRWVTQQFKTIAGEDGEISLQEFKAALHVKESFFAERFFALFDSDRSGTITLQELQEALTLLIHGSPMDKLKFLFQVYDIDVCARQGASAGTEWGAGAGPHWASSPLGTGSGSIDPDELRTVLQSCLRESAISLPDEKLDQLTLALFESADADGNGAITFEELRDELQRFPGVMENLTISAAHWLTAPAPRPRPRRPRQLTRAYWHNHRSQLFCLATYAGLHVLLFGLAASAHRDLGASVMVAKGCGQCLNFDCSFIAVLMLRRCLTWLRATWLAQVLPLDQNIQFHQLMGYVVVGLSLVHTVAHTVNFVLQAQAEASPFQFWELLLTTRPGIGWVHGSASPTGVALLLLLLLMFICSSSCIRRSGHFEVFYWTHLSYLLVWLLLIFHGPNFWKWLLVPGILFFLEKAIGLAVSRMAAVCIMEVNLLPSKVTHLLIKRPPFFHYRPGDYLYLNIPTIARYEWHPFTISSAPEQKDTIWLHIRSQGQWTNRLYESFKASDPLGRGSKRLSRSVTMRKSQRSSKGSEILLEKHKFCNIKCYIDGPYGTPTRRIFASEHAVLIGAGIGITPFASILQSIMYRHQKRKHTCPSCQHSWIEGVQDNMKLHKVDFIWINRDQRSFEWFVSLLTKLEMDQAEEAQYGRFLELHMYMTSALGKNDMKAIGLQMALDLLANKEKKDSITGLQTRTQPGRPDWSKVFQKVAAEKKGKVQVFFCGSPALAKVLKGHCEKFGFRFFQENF

With C=CCC(OC(C)=O)[C@@H]1[C@@H](N(Cc2ccc(-c3cccc(C(F)(F)F)c3)o2)C(=O)Cc2ccc(F)cc2)c2cc(OCCCO)ccc2N1C(=O)c1ccc2ccccc2c1 (stereo not given in full) the z-score [1] was -0.353 (inactive), the composite z-score [2] was 0.0732 and the z-score [3] was 0.05 (inactive). For the same molecule, the z-score [4] was -0.213 (inactive), the z-score [5] was 0.337 (inactive) and the z-score [6] was 0.161 (inactive). The z-score [7] was 0.531, the z-score [8] was -2.05 (inactive) and the z-score [9] was 0.631 (inactive). For the same molecule, the z-score [10] was 0.0399, the z-score [11] was -0.292 and the z-score [12] was 0.499. For the same molecule, the z-score [13] was 0.966, the z-score [14] was 0.353 and the z-score [15] was 0.366. For the same molecule, the z-score [16] was 2.03, the z-score [17] was 0.294 (inactive) and the z-score [18] was -0.793. For the same molecule, the z-score [19] was 0.251 and the z-score [20] was 0.116 (inactive).
With COc1ccc([Si](C)(C)[C@@H]2[C@@H](CCO)O[C@]3(C(=O)N(Cc4ccccc4)c4ccc(N5C(=O)c6ccccc6Oc6ccccc65)cc43)[C@H]2C)cc1 the z-score [1] was 1.02 (inactive), the composite z-score [2] was 0.0962 and the z-score [3] was 2.11 (inactive). The z-score [4] was 1.37 (inactive), the z-score [5] was 0.0898 (inactive) and the z-score [6] was 0.718 (inactive). The z-score [7] was 0.656, the z-score [8] was 0.212 (inactive) and the z-score [9] was 1.64 (inactive). For the same molecule, the z-score [10] was 2.23, the z-score [11] was -1.47 and the z-score [12] was -0.0095. The z-score [13] was -1.96, the z-score [14] was -1.77 and the z-score [15] was -2.66. The z-score [16] was -0.871, the z-score [17] was -0.735 (inactive) and the z-score [18] was -0.848. The z-score [19] was -1.36 and the z-score [20] was -1.07 (inactive).
In the case of CCN(CC)c1ccc(N2CC=CC34O[C@@H]5C=CCOC(=O)[C@@H]5[C@H]3C(=O)N(CCO)[C@@H]4C2=O)cc1 (stereo not given in full), the z-score [1] is reported as 1.51 (inactive), the composite z-score [2] is reported as 0.0434 and the z-score [3] is reported as 0.116 (inactive). The z-score [4] was 0.0907 (inactive), the z-score [5] was 0.714 (inactive) and the z-score [6] was -0.0665 (inactive). The z-score [7] was -0.221, the z-score [8] was -0.0361 (inactive) and the z-score [9] was 0.364 (inactive). The z-score [10] was 0.613, the z-score [11] was 1.22 and the z-score [12] was 0.273. It also gave a z-score [13] of 0.662, a z-score [14] of -0.783 and a z-score [15] of 0.38. For the same molecule, the z-score [16] was 0.396, the z-score [17] was 0.537 (inactive) and the z-score [18] was -0.0585. The z-score [19] was 0.0601 and the z-score [20] was 0.588 (inactive).
With CN(C)C(=O)[C@]1(Cc2ccccc2CN=[N+]=[N-])N=C(c2ccc(OCCCO)cc2)O[C@@H]1c1ccccc1N=[N+]=[N-] the z-score [1] was -0.174 (inactive), the composite z-score [2] was 0.413 and the z-score [3] was 33.2 (active). For the same molecule, the z-score [4] was 30 (active), the z-score [5] was 2.99 (inactive) and the z-score [6] was 9.81 (active). The z-score [7] was -0.0847, the z-score [8] was -1.25 (inactive) and the z-score [9] was 0.807 (inactive). For the same molecule, the z-score [10] was -0.474, the z-score [11] was -0.691 and the z-score [12] was 0.287. The z-score [13] was -0.923, the z-score [14] was -1.33 and the z-score [15] was -2.16. For the same molecule, the z-score [16] was 0.271, the z-score [17] was 2.38 (inactive) and the z-score [18] was -0.997. The z-score [19] was -1.29 and the z-score [20] was -1.42 (inactive).
In the case of COC(=O)[C@@]1(Cc2ccc(F)cc2)[C@H]2c3cc(C(=O)N(C)C)n(CCO)c3C[C@H]2CN1C(=O)c1ccccc1, the z-score [1] is reported as -0.285 (inactive), the composite z-score [2] is reported as 0.0774 and the z-score [3] is reported as 0.0154 (inactive). The z-score [4] was -0.687 (inactive), the z-score [5] was -1.25 (inactive) and the z-score [6] was -1.27 (inactive). For the same molecule, the z-score [7] was 1.8, the z-score [8] was 0.254 (inactive) and the z-score [9] was 1.68 (inactive). It also gave a z-score [10] of -2.18, a z-score [11] of -0.371 and a z-score [12] of -0.173. For the same molecule, the z-score [13] was 0.318, the z-score [14] was 0.563 and the z-score [15] was 0.382. The z-score [16] was -2.03, the z-score [17] was -0.453 (inactive) and the z-score [18] was 0.161. For the same molecule, the z-score [19] was 0.243 and the z-score [20] was -1.59 (inactive).
In the case of C[N+](C)(C)CCCC[C@@H]1NC(=O)[C@H]2C[C@@H](C(=O)NCCCCCNC(=O)CS)[C@@H](c3ccc(O)cc3)N2C1=O, the z-score [1] is reported as 1.65 (inactive), the composite z-score [2] is reported as -0.0162 and the z-score [3] is reported as 0.105 (inactive). The z-score [4] was -0.38 (inactive), the z-score [5] was -0.364 (inactive) and the z-score [6] was -2.52 (inactive). The z-score [7] was 1.46, the z-score [8] was 0.236 (inactive) and the z-score [9] was 0.335 (inactive). For the same molecule, the z-score [10] was 1.52, the z-score [11] was 0.809 and the z-score [12] was -0.464. For the same molecule, the z-score [13] was 0.664, the z-score [14] was 0.949 and the z-score [15] was -1.51. The z-score [16] was 1.45, the z-score [17] was -0.0341 (inactive) and the z-score [18] was 0.287. For the same molecule, the z-score [19] was -0.013 and the z-score [20] was -0.567 (inactive).
In the case of COCCOC(=O)N1C(=O)[C@@]2(c3ccccc31)[C@H](C(=O)N1CCCCCCC1)[C@H]1C(=O)O[C@H](c3ccccc3)[C@H](c3ccccc3)N1[C@@H]2c1ccc(O)cc1, the z-score [1] is reported as 1.51 (inactive), the composite z-score [2] is reported as 3.16 and the z-score [3] is reported as 0.822 (inactive). The z-score [4] was -0.0852 (inactive), the z-score [5] was 0.367 (inactive) and the z-score [6] was -0.0764 (inactive). The z-score [7] was 1.94, the z-score [8] was -3.28 (inactive) and the z-score [9] was -0.538 (inactive). For the same molecule, the z-score [10] was -4, the z-score [11] was 0.452 and the z-score [12] was 0.688. It also gave a z-score [13] of 1.11, a z-score [14] of -0.233 and a z-score [15] of -1.54. The z-score [16] was -0.229, the z-score [17] was 1.45 (inactive) and the z-score [18] was -0.564. For the same molecule, the z-score [19] was -0.21 and the z-score [20] was 0.17 (inactive).
With [N-]=[N+]=NCc1ccccc1C[C@]1(C(=O)NCc2ccccc2)N=C(c2ccc(OCCCO)cc2)O[C@H]1c1ccccc1CN=[N+]=[N-] the z-score [1] was 1.76 (inactive), the composite z-score [2] was 1.09 and the z-score [3] was 18.7 (active). For the same molecule, the z-score [4] was 5.01 (inactive), the z-score [5] was 2.53 (inactive) and the z-score [6] was 0.936 (inactive). For the same molecule, the z-score [7] was 2.34, the z-score [8] was -1.09 (inactive) and the z-score [9] was 0.145 (inactive). For the same molecule, the z-score [10] was 0.094, the z-score [11] was -1.42 and the z-score [12] was 2.15. For the same molecule, the z-score [13] was -0.955, the z-score [14] was -1.23 and the z-score [15] was -1.69. For the same molecule, the z-score [16] was 0.247, the z-score [17] was -0.158 (inactive) and the z-score [18] was -0.899. The z-score [19] was -0.214 and the z-score [20] was -1.09 (inactive).
For COC(=O)Cn1c(C(=O)N(C)C)cc2c1C[C@H]1CN(C(=O)c3ccccc3)[C@@](Cc3ccc(OC)cc3)(C(=O)OC)[C@@H]21, the z-score [1] was -1.35 (inactive), the composite z-score [2] was 0.546 and the z-score [3] was 2.81 (inactive). For the same molecule, the z-score [4] was 0.765 (inactive), the z-score [5] was 1.04 (inactive) and the z-score [6] was 0.765 (inactive). The z-score [7] was -0.62, the z-score [8] was 0.494 (inactive) and the z-score [9] was -0.539 (inactive). It also gave a z-score [10] of 0.813, a z-score [11] of -0.199 and a z-score [12] of -0.714. The z-score [13] was 0.496, the z-score [14] was 0.611 and the z-score [15] was -0.734. For the same molecule, the z-score [16] was 3.44, the z-score [17] was -0.881 (inactive) and the z-score [18] was -0.329. The z-score [19] was -1.36 and the z-score [20] was -0.31 (inactive).
